Results on five compounds are retold here after PubChem BioAssay.

Active and inactive are the calls of the source.

The target in experiment [1] is Albumin (Bos taurus) (UniProt P02769). Briefly: compounds binding labelled BSA control protein – biochemical, small-molecule microarray, Alexa647 label, 635/667 nm fluorescence, artefact control for SMM control protein annotation, profiling panel (AID 1118).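 Note: score merges 667 nm emission intensity and signal-to-noise per printed compound spot.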 The following applies: BSA-A647 binding, fluorescence 635 nm, higher = more signal.
Chain of Albumin (Bos taurus) (P02769 whole entry, looked up): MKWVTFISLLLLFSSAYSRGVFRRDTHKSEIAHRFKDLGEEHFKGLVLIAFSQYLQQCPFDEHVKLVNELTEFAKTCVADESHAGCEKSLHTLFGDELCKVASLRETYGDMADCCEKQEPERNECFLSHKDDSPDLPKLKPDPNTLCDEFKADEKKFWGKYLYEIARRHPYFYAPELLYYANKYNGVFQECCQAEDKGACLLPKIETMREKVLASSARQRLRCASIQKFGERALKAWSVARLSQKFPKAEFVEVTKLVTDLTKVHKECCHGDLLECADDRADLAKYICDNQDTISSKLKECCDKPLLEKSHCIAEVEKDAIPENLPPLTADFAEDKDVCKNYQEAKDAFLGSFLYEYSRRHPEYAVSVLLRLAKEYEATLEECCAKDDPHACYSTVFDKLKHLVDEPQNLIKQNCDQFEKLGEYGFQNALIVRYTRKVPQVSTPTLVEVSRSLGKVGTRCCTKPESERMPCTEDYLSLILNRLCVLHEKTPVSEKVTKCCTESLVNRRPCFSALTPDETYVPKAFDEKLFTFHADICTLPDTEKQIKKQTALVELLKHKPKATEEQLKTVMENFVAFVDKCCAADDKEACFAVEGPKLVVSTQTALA
A short description of experiment [2]: probe aXIP binding to arrayed compounds – biochemical, NeuroSMM set, 635/667 nm fluorescence, primary screen (AID 1119).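 Note: probe is the protein aXip251-270 applied at 1 µg/mL to compound-printed slides; binding of probe to printed compounds measured as 667 nm fluorescence plus signal to noise.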 The following applies: small-molecule microarray, higher = more signal, called active from +8 up or from −8 down.
Experiment [3] can be described thus: probe aNOTCH3 binding on compound microarray – biochemical, small-molecule microarray, 635/667 nm fluorescence, primary screen (AID 1120).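 Note: probe is a biotin-tagged antibody raised against NOTCH3 rather than NOTCH3 protein; score merges spot fluorescence near 667 nm with spot signal to noise.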 The settings on record: higher = more signal.
Experiment [4] in a line: probe aNOTCH2 binding on compound microarray – biochemical, small-molecule microarray, 635/667 nm fluorescence, primary screen (AID 1121).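 Note: score merges feature fluorescence read at 667 nm with its signal to noise.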 The settings on record: higher = more signal.
The target of experiment [5] is Carbonic anhydrase 2 (Homo sapiens) (UniProt P00918). Briefly: compounds binding carbonic anhydrase 2 – biochemical, small-molecule microarray, Alexa647-labelled CAII, profiling panel (AID 1122). The settings on record: CAII-A647 binding fluorescence, higher = more signal.
Experiment [6] can be described thus: COS7 lysate on small-molecule microarray, probe aHis, 635 nm (AID 1123).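 Note: z-score combines 667nm fluorescence intensity with signal-to-noise per printed compound spot.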 The following applies: COS7 cell lysate, fluorescence, higher = more signal.
Experiment [7] can be described thus: probe aLAP1 signal on lysate-treated microarray – cell lysate, small-molecule microarray, COS7 lysate, primary screen (AID 1124).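 Note: lysate comes from COS7 cells expressing LAP1 and is applied at 0.3 µg/mL; score merges spot fluorescence near 667 nm with signal-to-noise over triplicate slides.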 The settings on record: probe aLAP1, fluorescence, higher = more signal.
The test system of experiment [8] is Sam68 (KHDRBS1). Put plainly: compounds binding KHDRBS1 protein – biochemical, small-molecule microarray, 635 nm fluorescence, primary screen (AID 1125).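 Note: score merges 667 nm channel intensity with signal to noise over triplicate slides.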 The settings on record: higher = more signal.
Experiment [9] deals with Chordin-like protein 2 (CHRDL2). Briefly: compounds binding chordin-like 2 – biochemical, small-molecule microarray, 635 nm fluorescence, primary screen (AID 1126).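 Note: printed compound slides probed with Chrdl2 protein at 4 µg/mL for 1 h at 4 C; score merges 667 nm emission intensity with signal to noise over three replicate slides.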 The settings on record: fluorescence 635 nm, higher = more signal.
The target of experiment [10] is Concanavalin-A (Canavalia ensiformis) (UniProt P02866). Put plainly: compounds binding concanavalin A lectin – biochemical, small-molecule microarray, Alexa647 label, 635 nm, artefact control for SMM control protein annotation, primary screen (AID 1127).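 Note: z combines 667 nm emission intensity with signal-to-noise across three replicate slides.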 The following applies: ConA-A647 binding fluorescence, higher = more signal.
Chain of Concanavalin-A (Canavalia ensiformis) (P02866 whole entry, looked up): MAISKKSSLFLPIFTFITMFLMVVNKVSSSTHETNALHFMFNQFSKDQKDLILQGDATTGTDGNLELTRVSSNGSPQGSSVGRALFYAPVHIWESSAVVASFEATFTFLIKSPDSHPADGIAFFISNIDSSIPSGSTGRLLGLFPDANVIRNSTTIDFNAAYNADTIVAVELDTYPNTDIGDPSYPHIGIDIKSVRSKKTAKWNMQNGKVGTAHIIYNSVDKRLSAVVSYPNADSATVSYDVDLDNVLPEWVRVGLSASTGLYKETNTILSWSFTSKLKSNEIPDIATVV
Experiment [11] is described as follows: compounds binding Alexa647 anti-His antibody – biochemical, small-molecule microarray, 635 nm fluorescence, artefact control for SMM control protein annotation, primary screen (AID 1128).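 Note: score merges feature fluorescence with signal-to-noise for each printed compound spot.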 The following applies: higher = more signal.
For experiment [12], the system named is Human papillomavirus type 1a E7 protein (residues 1-88). Put plainly: HPV1a E7 small-molecule binders, primary screen, biochemical, small-molecule microarray, residues 1-88, 635 nm (AID 1129). The settings on record: small-molecule microarray binding, fluorescence 635 nm; higher = more signal.
Experiment [13] concerns the target Focal adhesion kinase 1 (Homo sapiens) (UniProt Q05397). Briefly: PTK2 protein binding on printed compound slides – biochemical, small-molecule microarray, 635/667 nm fluorescence, BSA, DTT, primary screen (AID 1130).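 Note: composite of spot emission at 667 nm and signal to noise over triplicate slides.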 The following applies: 635 nm fluorescence, higher = more signal.
Experiment [14] deals with Fibrinogen (Alexa647-labelled). Put plainly: Alexa647-fibrinogen binding to printed small molecules – biochemical, small-molecule microarray, 635/667 nm fluorescence, artefact control for SMM control-protein annotation, profiling panel (AID 1131).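 Note: z-score merges 667 nm fluorescence with per-spot signal-to-noise over triplicate slides.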 The settings on record: fibrinogen-A647 binding fluorescence, higher = more signal.
For experiment [15], the target named is Follistatin (Homo sapiens) (UniProt P19883). Put plainly: FST protein binding to printed compounds – biochemical, small-molecule microarray, 635/667 nm fluorescence, primary screen (AID 1132). The following applies: 635 nm fluorescence, higher = more signal.
Chain of Follistatin (Homo sapiens) (P19883 whole entry, looked up): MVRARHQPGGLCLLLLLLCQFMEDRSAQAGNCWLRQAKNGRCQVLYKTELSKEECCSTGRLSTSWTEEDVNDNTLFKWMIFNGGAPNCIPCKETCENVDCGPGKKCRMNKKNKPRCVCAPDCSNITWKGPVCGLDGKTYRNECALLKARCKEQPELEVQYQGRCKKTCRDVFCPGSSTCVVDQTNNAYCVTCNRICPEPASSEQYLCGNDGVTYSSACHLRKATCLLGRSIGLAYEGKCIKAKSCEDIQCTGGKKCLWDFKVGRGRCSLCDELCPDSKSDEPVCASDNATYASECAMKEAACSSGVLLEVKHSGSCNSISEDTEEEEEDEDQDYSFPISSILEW
In experiment [16] the target is Fibroblast growth factor 2 (Homo sapiens) (UniProt P09038). Put plainly: basic fibroblast growth factor binding to printed compounds – biochemical, small-molecule microarray, 635/667 nm fluorescence, primary screen (AID 1133). The settings on record: FGF2, fluorescence 635/667, higher = more signal.
Chain of Fibroblast growth factor 2 (Homo sapiens) (P09038 whole entry, looked up): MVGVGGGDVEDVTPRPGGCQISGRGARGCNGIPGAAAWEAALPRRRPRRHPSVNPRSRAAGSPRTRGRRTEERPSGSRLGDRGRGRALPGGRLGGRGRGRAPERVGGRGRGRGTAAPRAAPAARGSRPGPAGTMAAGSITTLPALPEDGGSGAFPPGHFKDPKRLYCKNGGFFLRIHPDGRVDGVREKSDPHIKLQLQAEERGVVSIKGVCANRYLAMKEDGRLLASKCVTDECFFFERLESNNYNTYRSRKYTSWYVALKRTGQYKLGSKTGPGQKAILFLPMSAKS
Experiment [17] can be described thus: JC-1 mitochondrial potential readout, lung cancer cells – cell-based, A549, JC-1 fluorescence, basal, 24 h, 100 nL, profiling panel (AID 1138).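 Note: A549 lung adenocarcinoma cells under basal conditions with no added stimulus; test concentration not given here.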 The following applies: higher = more signal.
The subject of experiment [18] is Lefty1. Briefly: Lefty1 protein binding to printed compounds – biochemical, small-molecule microarray, 635/667 nm fluorescence, primary screen (AID 1139). The settings on record: fluorescence 635/667, higher = more signal.
The test system of experiment [19] is wheat germ agglutinin (Triticum aestivum), Alexa647-labelled. Put plainly: Alexa647-WGA lectin binding to printed small molecules – biochemical, small-molecule microarray, 635/667 nm fluorescence, artefact control for SMM control-protein annotation, profiling panel (AID 1140).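 Note: score merges 667 nm feature emission with signal to noise over triplicate slides.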 The following applies: WGA-A647 binding, 635 nm fluorescence, higher = more signal.
Experiment [20] deals with Luciferin 4-monooxygenase (Photinus pyralis) (UniProt P08659). Put plainly: inhibition of purified Photinus pyralis luciferase – biochemical, luminescence, purified enzyme, 2006 set, primary screen (AID 1141).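 Note: cell-free assay with purified firefly luciferase at 100 ng per well in PBS; test concentration not given here.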 The following applies: purified firefly luciferase, SteadyGlo luminescence, 30 min; higher = more signal, called active from +8 up or from −8 down.
Chain of Luciferin 4-monooxygenase (Photinus pyralis) (P08659 whole entry, looked up): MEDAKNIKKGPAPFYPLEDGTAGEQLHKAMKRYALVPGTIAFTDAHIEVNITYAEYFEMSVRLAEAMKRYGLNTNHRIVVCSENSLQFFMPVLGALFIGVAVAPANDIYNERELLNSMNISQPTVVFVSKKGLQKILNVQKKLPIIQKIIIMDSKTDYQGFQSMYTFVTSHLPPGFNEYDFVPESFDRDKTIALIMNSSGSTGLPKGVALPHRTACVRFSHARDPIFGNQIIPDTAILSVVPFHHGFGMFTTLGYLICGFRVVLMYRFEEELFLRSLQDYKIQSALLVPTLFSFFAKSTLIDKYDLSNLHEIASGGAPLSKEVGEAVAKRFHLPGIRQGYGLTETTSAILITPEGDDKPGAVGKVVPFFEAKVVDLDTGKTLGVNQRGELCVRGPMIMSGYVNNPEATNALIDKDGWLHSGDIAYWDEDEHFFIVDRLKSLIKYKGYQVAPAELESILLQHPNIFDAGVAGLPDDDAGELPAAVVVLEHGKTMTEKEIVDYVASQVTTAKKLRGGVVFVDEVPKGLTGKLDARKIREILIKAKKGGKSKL

Chain of Focal adhesion kinase 1 (Homo sapiens) (Q05397 whole entry, looked up): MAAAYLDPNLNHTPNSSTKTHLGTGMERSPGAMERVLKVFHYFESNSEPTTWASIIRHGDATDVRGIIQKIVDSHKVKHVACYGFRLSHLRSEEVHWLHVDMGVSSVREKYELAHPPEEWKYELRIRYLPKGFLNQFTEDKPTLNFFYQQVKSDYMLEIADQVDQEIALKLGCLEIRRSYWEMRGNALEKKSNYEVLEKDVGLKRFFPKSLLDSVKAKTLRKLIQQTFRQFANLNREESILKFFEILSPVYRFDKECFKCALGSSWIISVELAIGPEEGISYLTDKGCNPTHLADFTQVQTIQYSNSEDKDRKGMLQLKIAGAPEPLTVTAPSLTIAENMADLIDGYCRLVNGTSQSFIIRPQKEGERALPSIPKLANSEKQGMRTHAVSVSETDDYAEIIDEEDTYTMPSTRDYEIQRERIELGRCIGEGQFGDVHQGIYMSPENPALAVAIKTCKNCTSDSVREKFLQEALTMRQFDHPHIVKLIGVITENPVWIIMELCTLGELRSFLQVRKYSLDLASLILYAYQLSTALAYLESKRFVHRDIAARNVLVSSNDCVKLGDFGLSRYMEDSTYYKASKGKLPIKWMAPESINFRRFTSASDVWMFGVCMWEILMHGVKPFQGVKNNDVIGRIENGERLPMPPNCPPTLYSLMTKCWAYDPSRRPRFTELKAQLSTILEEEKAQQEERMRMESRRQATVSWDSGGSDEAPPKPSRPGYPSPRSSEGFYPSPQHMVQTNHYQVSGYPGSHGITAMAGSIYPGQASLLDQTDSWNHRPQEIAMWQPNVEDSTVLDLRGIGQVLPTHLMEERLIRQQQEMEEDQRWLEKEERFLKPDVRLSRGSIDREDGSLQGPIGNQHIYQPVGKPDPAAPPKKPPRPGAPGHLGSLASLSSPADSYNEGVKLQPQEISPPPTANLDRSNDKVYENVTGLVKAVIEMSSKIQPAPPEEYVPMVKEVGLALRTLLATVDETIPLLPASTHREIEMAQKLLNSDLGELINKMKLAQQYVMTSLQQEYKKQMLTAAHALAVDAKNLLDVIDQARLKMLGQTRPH

For the compound `C=CCNC(=O)[C@@H]1[C@H]2C(=O)O[C@H](c3ccccc3)[C@H](c3ccccc3)N2[C@H](c2ccc(O)cc2)[C@@]12C(=O)N(C(=O)OCCOC)c1ccc(C#CCC(C(=O)OC)C(=O)OC)cc12`, the composite z-score in experiment [1] is 0.366; in [3], 0.0813; in [4] it was -0.084; in experiment [5] it was 0.271; in [6], 1.33; in experiment [7] it was 0.793. In addition, the composite z-score in experiment [8] is 1.3; in [9], 0.413; in experiment [10] it was 0.601; in [11], 1.06; in [12], 1.19; in experiment [13], 0.214. Further, the composite z-score in [14] is 0.271; in experiment [15], 1.13; in [16], 0.722; in [18] it was 0.719; in [19], 0.94. The composite Z-score in experiment [2] is 0.903 (inactive). The z-score is 0.556 in experiment [17] and 0.367 (inactive) in [20].

Turning to `[N-]=[N+]=NCc1ccccc1[C@H]1OC(c2ccc(OCCCO)cc2)=N[C@@]1(Cc1ccccc1N=[N+]=[N-])C(N)=O`, the composite z-score in experiment [1] is 0.884; in experiment [3] it was 0.339; in experiment [4], -0.229; in [5], 0.743; in experiment [6] it was 2.72; in experiment [7] it was -0.182. The composite z-score in [8] is 1.27; in experiment [9] it was -0.0265; in experiment [10], 1.08; in [11] it was 1.03; in experiment [12], 1.14; in experiment [13], 0.579. Moreover, the composite z-score in experiment [14] was determined as 1.01; in experiment [15] it was 1.21; in experiment [16], 0.27; in experiment [18] it was 0.174; in experiment [19], 1.21. Further, the composite Z-score in [2] was 0.385 (inactive). In addition, the z-score in experiment [17] is 0.145; in [20] it was -3.23 (inactive).

Regarding `COCCCNC(=O)[C@@]1(CCC(=O)OC(C)(C)C)N=C(c2ccc(OCCCO)cc2)O[C@H]1c1ccccc1`, the composite z-score in experiment [1] was 0.838; in experiment [3] it was 0.141; in experiment [4], -0.0237; in experiment [5] it was 0.696; in experiment [6], 2.94; in [7] it was 0.584. Also, the composite z-score is 0.748 in experiment [8]; -0.864 in [9]; 0.525 in experiment [10]; 2.41 in experiment [11]; 1.22 in experiment [12]; 0.0039 in experiment [13]. The composite z-score is 0.986 in [14]; 1.36 in [15]; 0.295 in experiment [16]; -0.568 in experiment [18]; 0.597 in experiment [19]. Besides, in experiment [2], the composite Z-score was 0.0999 (inactive). Besides, the z-score was 1.42 in experiment [17] and -0.173 (inactive) in experiment [20].

As for `CC(C)N1C(=O)[C@@]2(Cc3ccccc31)c1ccccc1C(=O)N(Cc1ccccc1C(F)(F)F)[C@H]2c1ccc(CO)cc1`, the composite z-score was -0.832 in experiment [1]; -0.374 in [3]; 0.0015 in [4]; 0.754 in experiment [5]; -0.011 in experiment [6]; 0.739 in experiment [7]. Moreover, the composite z-score in experiment [8] was found to be 1.01; in [9], 1.14; in [10], 1.1; in experiment [11], 0.175; in [12], 0.174; in experiment [13], 0.368. For the same compound, the composite z-score in experiment [14] is -0.0628; in experiment [15], 0.902; in experiment [16], 1.18; in experiment [18], 0.76; in [19], -0.203. For the same compound, the composite Z-score in experiment [2] was 0.795 (inactive). In addition, the results for the z-score in experiment [17] and in experiment [20] were -0.602 and -0.301 (inactive), respectively.

For the compound `C=CCNC(=O)[C@@H]1[C@H]2C(=O)O[C@H](c3ccccc3)[C@H](c3ccccc3)N2[C@H](c2ccc(OCCO)cc2)[C@@]12C(=O)N(C(=O)OCCOC)c1ccccc12`, the composite z-score in experiment [1] was 0.258; in [3] it was -0.0362; in [4], -0.0432; in experiment [5] it was 0.589; in experiment [6] it was 2.37; in experiment [7], 0.67. For the same compound, the composite z-score in [8] amounted to 1.29; in experiment [9] it was 0.389; in [10], 1.03; in experiment [11], 1.25; in [12] it was 1.19; in experiment [13], 0.986. In addition, the composite z-score in experiment [14] came out at 0.61; in experiment [15] it was 1.29; in experiment [16], 1.26; in experiment [18] it was 0.581; in [19], 0.539. Besides, in experiment [2], the composite Z-score was 1.01 (inactive). The figures for the z-score in [17] and in [20] were 1.11 and 0.36 (inactive), respectively.
